# Screening results deposited in PubChem BioAssay by National Center for Advancing Translational Sciences (NCATS).
# Six1-Eya2 blk: Six1/Eya2 interaction inhibition | AlphaScreen GST-Six1/His-Eya2 binding, biochemical; hits give low values | 360,000 compounds, 0.56% hits | activity change, % (no concentration beside the values); in the data active = activity change below about -65%; inconclusive = mostly about -30% to -63%
#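 GST-Six1 + His-Eya2 (5X stock: 250/500 nM); Tris pH 8.0, 300 mM NaCl, 0.05% BSA, 0.02% Tween 20; GSH donor/Ni acceptor beads; 1 h 37 °C dark; AlphaScreen readout.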
# USP2a block: blocks human ubiquitin-specific protease USP2a; O75604; USP2 core, Ub-CHOP2 coupled fluorogenic reporter, 485/531; Potency, µM (top dose mostly 38.3 µM), without a hit: at the top dose activity change, negative = inhibition, actives largely listed as inhibitors; 330,000 compounds, 0.01% hits;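 also: potency is read from the fitted curve at half-maximal effect; plate controls were DMSO wells for no effect and full inhibition by NEM control for full effect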
#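 USP2 core (10nM final) preincubated 30min RT with compound in 20mM Tris-HCl pH 8.0, 2mM CaCl2, 2mM beta-mercaptoethanol, 0.05% CHAPS; 25nM Ub-CHOP2 plus 25nM reporter substrate added, fluorescence (Ex485/Em531) read after 60min.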
# CtBP-E1A inh: inhibitors of CtBP/E1A interaction; 340,000 compounds, 0.49% hits; activity change, % (no concentration beside the values); AlphaScreen GST-E1A/His-CtBP binding, 1536-well; hits give low values; in the data active = activity change below about -65%; inconclusive = mostly about -30% to -63%
#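 In 5 uL wells, 23 nL compound meets equimolar GST-E1A and His-CtBP (5X stock 125 nM each) for 2 h, 37 °C. Beads (5X, 50 ug/mL) then 1 h, 37 °C, dark.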
# L3MBTL1 inh: blocks human L3MBTL1. Q9Y468. AlphaScreen L3MBTL1–H3K9me1 peptide binding. Potency, µM (highest dose often 57.1 µM), for the others: top-dose activity, negative = inhibition, actives largely listed as inhibitors. 230,000 compounds, 0.66% hits; also: potency is read from the fitted curve at half-maximal effect; nearly all actives have a fitted effect of over 60% in size
#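 L3MBTL1 (50 nM) pre-complexed 30 min with biotinylated H3(1-15)K9me1 peptide (75 nM), then compounds added for 30 min at room temperature; AlphaScreen streptavidin donor/nickel chelate acceptor beads (10 ug/mL final) read after 30 min dark incubation.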
# Eya2 phos inh: blocks the phosphatase activity of human Eya2; 330,000 compounds, 0.006% hits; O00167; AID 488837; Potency, µM (highest dose often 76.9 µM), for the others: at the highest dose activity, negative = inhibition, most hits filed as inhibitors; recombinant Eya2, OMFP fluorescence dephosphorylation (OMFP is methylfluorescein phosphate); also: potency is read from the fitted curve at half-maximal effect
# Target sequence (O00167 whole entry, looked up): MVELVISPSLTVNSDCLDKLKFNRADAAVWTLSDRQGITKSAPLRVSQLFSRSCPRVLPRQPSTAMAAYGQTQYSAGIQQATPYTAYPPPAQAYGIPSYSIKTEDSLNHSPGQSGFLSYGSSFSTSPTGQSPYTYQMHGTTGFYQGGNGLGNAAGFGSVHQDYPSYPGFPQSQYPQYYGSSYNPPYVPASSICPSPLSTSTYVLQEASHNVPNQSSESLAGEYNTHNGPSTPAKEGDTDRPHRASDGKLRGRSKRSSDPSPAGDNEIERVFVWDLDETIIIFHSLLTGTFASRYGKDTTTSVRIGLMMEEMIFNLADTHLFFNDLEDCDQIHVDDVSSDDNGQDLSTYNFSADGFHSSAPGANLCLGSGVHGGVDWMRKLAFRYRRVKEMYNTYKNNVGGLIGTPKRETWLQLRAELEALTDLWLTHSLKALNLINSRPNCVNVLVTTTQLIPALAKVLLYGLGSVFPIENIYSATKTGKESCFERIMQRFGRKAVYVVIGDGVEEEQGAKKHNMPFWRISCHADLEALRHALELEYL
#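 Eya2 (0.2 uM) preincubated 10 min at ambient with compound, then OMFP substrate added at 50 uM; 10 min reaction in 50 mM HEPES pH 7.5, 50 mM NaCl, 5 uM MgCl2, 0.05% BSA, 1 mM DTT. Fluorescence read at Ex 485/Em 525 nm.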
# uPA generation: inhibitors of cell surface uPA generation. cell surface uPA generation assay, qHTS. Potency, µM (titrated, usually from 38.3 µM), inactives show top-dose activity change, negative = inhibition, hits mostly inhibitors. 330,000 compounds, 0.31% hits. AID 540303; active = well fitted inhibition curve with a large enough effect; inconclusive = small, poorly fitted or top-dose-only effect; inactive = no such curve, though single readings can be large or run the other way; tested in mouse RAW 264.7 cells; also: potency is read from the fitted curve at half-maximal effect; nearly all actives have a fitted effect of over 55% in size
# An asterisk follows results filed as active; ? = inconclusive; . = no result shown. The list is not random: actives were taken first. Their share in the collection is about 1.2%. Unless noted, calls follow the shape of the dose curve; as a rule, active = well fitted curve in the direction sought with a large enough effect; inconclusive = small, poorly fitted or top-dose-only effect, or another doubt; inactive = no such curve, though single readings can be large; an effect the other way counts as inactive or inconclusive. Unless noted, % is scaled to controls: 0 for no effect and ±100 for the full control effect.
SMILES,Six1-Eya2 blk,USP2a block,CtBP-E1A inh,L3MBTL1 inh,Eya2 phos inh,uPA generation
CCOC(=O)C1=C(C)c2ccccc2N(C(=O)OC)C1(C)C(=O)OCC (centres undefined),-17,-1%,-11,-2%,-1%,?
COC(=O)N/N=C\c1ccc(OC(=O)c2ccco2)cc1,-10,0%,4,.,10%,2%
Cc1ccc(S(=O)(=O)N2CCOCC2)cc1NC(=O)CNCc1ccccn1,-69*,7%,-94*,.,-16%,2%
CCOC(=O)N1CCN(c2cc(NCCC(=O)O)c3c4c(onc24)-c2ccccc2C3=O)CC1,-69*,?,-70*,8.9µM*,?,-2%
CCOc1ccc(NC(=O)CN(C)C(=O)C2CC(=O)N(c3cccc(SC)c3)C2)cc1OCC (centres undefined),-65*,.,-72*,.,.,4%
COc1ccc2nc(/N=C/c3c(C)[nH]n(-c4ccc(C)cc4C)c3=O)sc2c1,-70*,3%,-88*,-3%,-3%,-3%
O=S(=O)(Nc1ccc(N=Nc2ccc(O)c3ccccc23)cc1)c1ccccc1,?,-27%,?,?,-13%,-4%
Cc1cc(C)c(NC(=O)c2ccc3c(c2)NC(=O)C(C)S3)c(C)c1 (centres undefined),3,3%,0,9%,21%,11%
CCOc1ccc(CNC(=O)Cn2ccc3cc(S(=O)(=O)N4CCCCCC4)ccc32)cc1,2,1%,.,.,-6%,1µM*
CCC(NC(=O)C1CCCC1)c1ccccc1 (centres undefined),0,.,-1,.,.,-2%
NC(=S)NN=Cc1nccc2ccccc12,-81*,.,-94*,.,.,-18%
CCNC(=O)C1CCCN(C(=O)c2ccc(C)c(F)c2)CC1 (centres undefined),1,.,6,.,.,.
O=C(Nc1cccc(Cl)c1)Nc1ccccc1C(=O)O,0,1%,-26,4%,3%,8.9µM*
COc1cc2c(-c3ccc4cc[nH]c4c3)c(-c3ccsc3)oc(=O)c2cc1OC,-7,5%,-6,-10%,-1%,20%
C=C[C@@H]1c2cc(C)ccc2N(S(=O)(=O)c2ccc(C)cc2)[C@H](c2ccc(OC(C)=O)cc2)C1(C#N)C#N,-7,4%,.,-5%,-11%,?
CC(=O)c1cccc(Nc2nc(-c3sc(N)nc3C)cs2)c1,?,-1%,-77*,-1%,1%,-4%
C/C(=N\Nc1ccc2nncn2n1)c1ccccn1,-91*,4%,-95*,25µM*,10%,-2%
O=C(NCCCN1CCCC1)c1[nH]c(C(F)(F)F)nc1-c1ccccc1,-5,.,-17,.,.,.
Cc1ccccc1OCC(=O)N/N=C/c1cccc2cccnc12,-76*,2%,-13,.,-7%,-5%
CNC(=O)C[C@H]1C(=O)N(CCc2ccccc2)C[C@@H]1C,1,.,-3,.,.,.
CC(=NNc1nc2ccccc2s1)c1ncccn1,-92*,.,0,.,.,-3%
NC(=S)NN=Cc1ccc(-c2ccc(S(=O)(=O)Nc3ncccn3)cc2)o1,?,0%,-3,28µM*,12%,1%
Cc1ccc(C(=O)N/N=C/c2c(O)ccc3ccccc23)cn1,-74*,3%,.,.,12%,?
CN(Cc1ccccc1)C(=O)COC(=O)c1cc(S(=O)(=O)N(C)C)ccc1N1CCCC1,-6,0%,1,-3%,-7%,-4%
N#C/C(=C(/O)c1ccc(Br)s1)c1nc2ccccc2[nH]1,1,0%,4,-5%,-3%,3.5µM*
Cc1cccc(C)c1NC(=O)CN1CCN(C(=O)c2ccc(OCc3cn4ccccc4n3)cc2)CC1,1,-3%,4,-11%,1%,0%
Cc1ccc(-c2nn(CCC(=O)O)cc2/C=C\C(=O)c2ccc(Br)cc2)cc1,10,-6%,0,-26%,2%,6.3µM*
CC(=O)Nc1ccc2c(c1)C(=O)N(c1cccc3ccccc13)C2=O,-9,-1%,-8,-1%,-17%,7%
